Here are results for 51 molecules from PubChem BioAssay (NCATS).

Unmarked numbers belong to inactive results. Results filed as inconclusive are left out. Calls of active or inactive are those of the source. Unless noted, the call rests on the fitted dose curve; in most records, active means well fitted curve in either direction with a large enough effect (not every such curve was filed as active); inconclusive means small, poorly fitted or top-dose-only effect, or another doubt; inactive means flat fitted curve, though single readings scatter.

Assay [1] can be described thus: AP1 Signaling Pathway (AID 357). Further: on the % scale 0 is the no-effect control and ±100 the full control effect. As to conditions: ME-180 AP-1-bla reporter, EGF-induced, beta-lactamase ratio, 5 h; at 17.2 µM (top of the series) unless noted. The method, boiled down: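 AP-1-bla ME-180 cells with beta-lactamase reporter under AP-1 response element, stimulated with EC50 EGF; compounds titrated, 5 hours at 37 degrees Celsius. CCF4 read at 460/530 nm ratio; positive and negative modulators judged by AC50.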

Assay [2] in a line: NFAT Signaling Pathway (AID 444).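 Further: carbachol stimulus at about its EC50 of 1 µM final; on the % scale 0 is the no-effect control and ±100 the full control effect.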 The note with it: Jurkat NFAT-bla M1, carbachol, beta-lactamase ratio, 5 h; at 17.2 µM (top of the series) unless noted. The method, boiled down:
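Jurkat cells carrying an NFAT-driven β-lactamase reporter and co-transfected muscarinic M1 receptor were treated with compound plus carbachol (1 uM final, an EC50 level) for 5 h at 37 °C. CCF4 loading followed for 1 h at RT; 460/530 nm ratio gave %activity.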

Assay [3] in a line: Stat Signaling Pathway (AID 446).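 Further: ME-180 cervical cancer cells given 40 pM IL-6 alongside compound; SIE-controlled beta-lactamase reporter measured as 460/530 nm FRET emission ratio; on the % scale 0 is the no-effect control and ±100 the full control effect.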 The note with it: ME-180 (cervical carcinoma) SIE beta-lactamase reporter, IL-6 stimulated, 5 h; at 17.2 µM (top of the series) unless noted. The method, boiled down:
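Emission at 460 and 530 nm (excitation 405 nm) reports SIE-controlled beta-lactamase in ME-180 cells. Cells received compound with 40 pM IL-6 for 5 hrs at 37 C; data scaled between 300 pM IL-6 and 125 nM JAK-inhibitor controls.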

In assay [4] the target is Glucocorticoid receptor (Homo sapiens) (UniProt P04150). Nature of the assay: GR-GFP Redistribution (AID 450;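 active means compounds whose dose series gives a full or clear partial fitted curve of increased nuclear translocation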; further: potency means the concentration at half of the fitted maximal effect).
Sequence of Glucocorticoid receptor (Homo sapiens) (P04150 whole entry, looked up): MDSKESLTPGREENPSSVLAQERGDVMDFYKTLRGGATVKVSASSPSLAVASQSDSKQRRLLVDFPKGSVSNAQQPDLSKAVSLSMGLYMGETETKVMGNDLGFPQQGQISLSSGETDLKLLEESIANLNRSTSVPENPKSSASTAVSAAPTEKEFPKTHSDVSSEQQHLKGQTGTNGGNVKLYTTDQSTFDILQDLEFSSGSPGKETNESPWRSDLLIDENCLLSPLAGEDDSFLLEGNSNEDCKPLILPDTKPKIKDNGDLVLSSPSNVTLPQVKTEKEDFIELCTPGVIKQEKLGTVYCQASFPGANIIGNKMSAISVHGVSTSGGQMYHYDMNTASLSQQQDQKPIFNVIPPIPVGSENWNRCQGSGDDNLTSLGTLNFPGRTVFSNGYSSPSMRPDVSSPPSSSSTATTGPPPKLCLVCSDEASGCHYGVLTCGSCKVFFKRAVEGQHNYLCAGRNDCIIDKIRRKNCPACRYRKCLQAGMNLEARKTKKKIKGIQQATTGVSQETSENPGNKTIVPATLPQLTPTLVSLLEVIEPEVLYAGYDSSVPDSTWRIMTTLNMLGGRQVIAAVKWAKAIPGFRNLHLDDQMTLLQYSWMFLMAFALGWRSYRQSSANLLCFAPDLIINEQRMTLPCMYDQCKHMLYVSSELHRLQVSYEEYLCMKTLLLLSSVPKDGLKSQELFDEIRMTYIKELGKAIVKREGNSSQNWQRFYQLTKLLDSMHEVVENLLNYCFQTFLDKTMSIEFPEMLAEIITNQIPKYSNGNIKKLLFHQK

For `CCCCOc1ccc(-c2nnc(N)s2)cc1`, the values for the activity change, negative = inhibition in assay [1] and in assay [2] were 2.03% and 25.3%, respectively. The activity, negative = inhibition in assay [3] is 10.7%. Also, in assay [4], the Potency is above 20.6 µM.
Take `COc1cccc(OC)c1OCCN1CCN(C(=O)c2ccco2)CC1`: the activity change, negative = inhibition in assay [1] was 17.1%; in assay [2], -6.56%. For the same molecule, the activity, negative = inhibition in assay [3] was 11.8%. The Potency in assay [4] was above 20.6 µM.
The like results for `Cc1cc2c(c(=O)o1)C(Cc1ccccc1)C(C#N)=C(N)O2` (centres undefined) were, in that order, 4.23%, 9.9%, -12.4% and above 20.6 µM.
Regarding `O=C(OCCN1CCOCC1)c1ccc(OCCN2CCOCC2)cc1`, the activity change, negative = inhibition in assay [1] is 1.65%; in assay [2] it was -7.8%. In addition, in assay [3], the activity, negative = inhibition was -3.54%. In addition, in assay [4], the Potency was above 20.6 µM.
The matching figures for `CCOc1ccccc1N1CCN(c2nc3ccccc3nc2C(C#N)C(=O)OC)CC1` (centres undefined): -24.3%, -106% (active), -16.5% and above 20.6 µM.
The like results for `Cc1nnc(N2CCCCC2)c2ccccc12` were, in that order, -1.88%, 13.3%, -8.53% and above 20.6 µM.
The matching figures for `COc1cc(/C=N/n2nnnc2N)ccc1O`: -2.54%, -23.8%, -1.69% and above 20.6 µM.
In the case of `CCn1nnc(C(=O)O)c1C(=O)O`, the activity change, negative = inhibition in assay [1] is 3.44%; in assay [2], 3.87%. For the same molecule, the activity, negative = inhibition in assay [3] was 1.11%. In assay [4], the Potency is above 20.6 µM.
The matching figures for `COC(=O)c1sccc1NC(=O)c1c(C)cc(=O)oc1C`: 9.11%, 8.6%, -6.64% and above 20.6 µM.
The matching figures for `O/N=C/c1ccc(OCC(O)COc2ccc(/C=N/O)cc2)cc1`: -15.3%, -1.17%, 4.46% and above 20.6 µM.
The matching figures for `CCCCCSc1nc(C)c(CC(=O)O)c(=O)[nH]1`: -1.76%, 15.5%, 12.4% and above 20.6 µM.
For the molecule `O=C(OCC#CCSc1nnc(-c2ccccc2)o1)c1cccs1`, the activity change, negative = inhibition was -3.3% in assay [1] and -29.9% in assay [2]. Also, the activity, negative = inhibition in assay [3] is -1.99%. The Potency in assay [4] is above 20.6 µM.
The matching figures for `COc1cccc(C2/C(=C(/O)c3cnn(-c4ccccc4)c3C)C(=O)C(=O)N2CCN(C)C)c1OC` (centres undefined): -4.08%, 5.52%, 3.83% and above 20.6 µM.
The matching figures for `CCOC(=O)c1c(C)n(C)c2ccc(O)c(S(=O)(=O)c3ccccc3)c12`: -9.19%, 2.35%, 11.2% and above 20.6 µM.
The matching figures for `O=C(CN1C2=NCCN2c2ccccc21)N1CCOCC1`: 5.86%, -2.85%, 8.05% and above 20.6 µM.
Take `O=C1C2ON(c3ccccc3)C(c3ccncc3)C2C(=O)N1c1ccccc1` (centres undefined): the activity change, negative = inhibition is -0.837% in assay [1] and 3.71% in assay [2]. In assay [3], the activity, negative = inhibition is 1.91%. The Potency in assay [4] was above 20.6 µM.
The matching figures for `CCCCc1nc(N2CCOCC2)c(C#N)c2c1COC(C)(C)C2`: -27.7%, 16.6%, -1.34% and above 20.6 µM.
The like results for `COC(=O)C(NC(=O)c1ccc(F)cc1)(Nc1nc(C)cs1)C(F)(F)F` (centres undefined) were, in that order, -0.49%, -21.1%, -10.7% and above 20.6 µM.
The matching figures for `CCSc1nnc(NC(=O)NCC(F)(F)F)s1`: 7.55%, 2.76%, 16.4% and above 20.6 µM.
`Cc1ccc(N2C(=O)CC(Cn3nc(C)cc3C)C2=O)cc1` (centres undefined): the figures for the activity change, negative = inhibition in assay [1] and in assay [2] were -1.66% and 6.84%, respectively. The activity, negative = inhibition in assay [3] was 13.4%. Besides, the Potency in assay [4] was above 20.6 µM.
The like results for `Cc1nc2c(c(N3CCOCC3)n1)OCC(=O)N2` were, in that order, 6.3%, -1.47%, 6.75% and above 20.6 µM.
The matching figures for `O=C(Nc1nc(=O)c2ccccc2s1)c1ccccc1`: -10.8%, -15.9%, -3.03% and above 20.6 µM.
The like results for `CCNc1nc(NC(C)C)nc(N(C#N)C(C)C(=O)N(C)C)n1` (centres undefined) were, in that order, -3.35%, 0.731%, 0.0609% and above 20.6 µM.
For `COc1ccccc1Cn1c2nc3ccccc3nc2c2c(=O)n(CC(C)C)cnc21`, the activity change, negative = inhibition was -14.3% in assay [1] and 4.7% in assay [2]. Further, in assay [3], the activity, negative = inhibition was -12.8%. Also, in assay [4], the Potency was above 20.6 µM.
The like results for `COc1cc(C)nc(Oc2ccc(=O)[nH]n2)n1` were, in that order, 16.4%, -26.6%, 13.6% and above 20.6 µM.
The matching figures for `CC1(C)NC(=O)N(CC(O)COc2cc3ccccc3cc2C(=O)N2CCCCC2)C1=O` (centres undefined): -6.63%, 8.86%, -3.07% and above 20.6 µM.
The like results for `N/C(CCCN1CCCCC1)=N/O` were, in that order, 14.3%, -3.1%, -0.379% and above 20.6 µM.
On to `COC(=O)C1=C(C)N=C2SC(C)C(=O)N2C1c1cccs1` (centres undefined), for which the activity change, negative = inhibition was -11.1% in assay [1] and -9.72% in assay [2]. For the same molecule, the activity, negative = inhibition in assay [3] is -9.23%. Further, the Potency in assay [4] was above 20.6 µM.
The like results for `Cc1ccc2c(c1)C(CCN)C(=O)N2Cc1ccccc1` (centres undefined) were, in that order, 19.6%, -9.23%, 5.36% and above 20.6 µM.
Turning to `Cc1ccc(C(=O)C2=C(O)C(=O)N(c3ncccn3)C2c2cccc(Cl)c2)o1` (centres undefined), the activity change, negative = inhibition was -1.15% in assay [1] and 24.9% in assay [2]. In assay [3], the activity, negative = inhibition is -7.64%. Also, the Potency in assay [4] was above 20.6 µM.
The like results for `CC(C)CCNc1nc2c(cc1C#N)COC(C)(C)C2` were, in that order, -23.1%, 4.17%, 4.4% and above 20.6 µM.
The matching figures for `COc1ccc(CN(C)CCc2ccccn2)c(OC)c1OC`: -14.2%, -17.4%, 11.1% and above 20.6 µM.
The matching figures for `CCOc1ccc2nc(NC(NC(=O)CC)(C(=O)OC)C(F)(F)F)sc2c1` (centres undefined): -9.26%, 8.42%, -8.24% and above 20.6 µM.
Turning to `Cc1ccc2cc(CNC(C)C)c(=O)[nH]c2c1`, the activity change, negative = inhibition in assay [1] is 3.13%; in assay [2], -10.3%. Further, in assay [3], the activity, negative = inhibition is -4.43%. Further, the Potency in assay [4] was above 20.6 µM.
The matching figures for `COc1ccccc1C(=O)N1CCCC1(C#N)c1ccccc1` (centres undefined): -10.1%, -0.126%, -2.09% and above 20.6 µM.
Turning to `Cc1nn(CCO)c2c1C(=O)CCC2`, the values for the activity change, negative = inhibition in assay [1] and in assay [2] were 3.9% and -9.31%, respectively. The activity, negative = inhibition in assay [3] was 5.4%. The Potency in assay [4] is above 20.6 µM.
The like results for `CCSc1nnc(NC(NC(=O)c2ccco2)(C(F)(F)F)C(F)(F)F)s1` were, in that order, 15.1%, -7.65%, 3.98% and above 20.6 µM.
The matching figures for `CCC(=O)O[C@@H]1CC(=O)O[C@H](C)CC=CC=C[C@@H](O)[C@H](C)C[C@H](CC=O)[C@H](O[C@H]2O[C@H](C)[C@@H](O[C@H]3C[C@@](C)(O)[C@@H](OC(=O)CC)[C@H](C)O3)[C@H](N(C)C)[C@H]2O)[C@H]1OC`: 1.11%, 8.88%, -1.1% and above 20.6 µM.
The matching figures for `CCN(CC)c1nc(C)c2c(c1C#N)CC(C)(C)OC2`: -7.83%, -24.4%, 7.18% and above 20.6 µM.
Regarding `CCOC(=O)c1[nH]c2cc3c(cc2c1NC(=O)CN1CCC2(CC1)OCCO2)OCO3`, the activity change, negative = inhibition in assay [1] is -29.3%; in assay [2], 6.91%. In addition, the activity, negative = inhibition in assay [3] was -9.66%. Moreover, the Potency in assay [4] was above 20.6 µM.
The like results for `CCOc1ccc2c(c1)n([O-])c1c([n+]2=O)CCCC1` were, in that order, 9.01%, -13%, 1.7% and above 20.6 µM.
The like results for `CCOC(=O)CCNc1n[nH]c(=O)[nH]c1=O` were, in that order, 7.71%, 7.29%, -2.32% and above 20.6 µM.
On to `CCOc1ccc(NC(=O)c2nn(C)cc2Br)cc1`, for which the activity change, negative = inhibition in assay [1] is 1.01%; in assay [2] it was 4.54%. Besides, in assay [3], the activity, negative = inhibition is 3.62%. In addition, the Potency in assay [4] is above 20.6 µM.
As to `Cn1c(NCCN2CCCCC2)cc(=O)n(C)c1=O`, the figures for the activity change, negative = inhibition in assay [1] and in assay [2] were 6.19% and -24.7%, respectively. In assay [3], the activity, negative = inhibition is 9.99%. In addition, the Potency in assay [4] is above 20.6 µM.
The like results for `O=C(Nc1ccccc1C(=O)NCCCn1ccnc1)c1ccccc1` were, in that order, 1.7%, 5.76%, 3.12% and above 20.6 µM.
Consider `COc1cccc(OC)c1-c1nn2c(-c3ccco3)nnc2s1`, for which the activity change, negative = inhibition in assay [1] was -10.9%; in assay [2], -8.25%. Moreover, the activity, negative = inhibition in assay [3] was -4.43%. In assay [4], the Potency is above 20.6 µM.
The matching figures for `CCCCOc1ccc(C(=O)N2CCCC2C(=O)O)cc1` (centres undefined): -0.0169%, -4.49%, 9.6% and above 20.6 µM.
On to `COc1ccccc1-c1c(C)oc2c(CN3CCN(C)CC3)c(O)ccc2c1=O`, for which the activity change, negative = inhibition was 1.13% in assay [1] and 5.13% in assay [2]. Also, the activity, negative = inhibition in assay [3] is 4.08%. Moreover, in assay [4], the Potency is above 20.6 µM.
The matching figures for `CCCc1nnc(NC(=O)Nc2ccccc2OC)s1`: 0.551%, 25%, -4.19% and above 20.6 µM.
The matching figures for `CC12CCC(C(=O)N(CCC#N)CCC#N)(CC1=O)C2(C)C` (centres undefined): 10.6%, 18.9%, 6.43% and above 20.6 µM.
The matching figures for `CCCCCCCC(=O)OCC(=O)[C@@]1(O)CC[C@H]2[C@@H]3CCC4=CC(=O)CC[C@]4(C)[C@H]3[C@@H](O)C[C@@]21C`: -9.61%, -28.6%, 7.91% and 0.00571 µM (active).
